These results are taken from PubChem BioAssay (Tox21).

Unmarked numbers belong to inactive results. Results filed as inconclusive are left out. Entries that show only a call come without a potency. Calls of active or inactive are those of the source. Calls follow the shape of the full dose curve.
Potency is read from the fitted curve at half-maximal effect.

Sequence of Acetylcholinesterase (Homo sapiens) (P22303 whole entry, looked up): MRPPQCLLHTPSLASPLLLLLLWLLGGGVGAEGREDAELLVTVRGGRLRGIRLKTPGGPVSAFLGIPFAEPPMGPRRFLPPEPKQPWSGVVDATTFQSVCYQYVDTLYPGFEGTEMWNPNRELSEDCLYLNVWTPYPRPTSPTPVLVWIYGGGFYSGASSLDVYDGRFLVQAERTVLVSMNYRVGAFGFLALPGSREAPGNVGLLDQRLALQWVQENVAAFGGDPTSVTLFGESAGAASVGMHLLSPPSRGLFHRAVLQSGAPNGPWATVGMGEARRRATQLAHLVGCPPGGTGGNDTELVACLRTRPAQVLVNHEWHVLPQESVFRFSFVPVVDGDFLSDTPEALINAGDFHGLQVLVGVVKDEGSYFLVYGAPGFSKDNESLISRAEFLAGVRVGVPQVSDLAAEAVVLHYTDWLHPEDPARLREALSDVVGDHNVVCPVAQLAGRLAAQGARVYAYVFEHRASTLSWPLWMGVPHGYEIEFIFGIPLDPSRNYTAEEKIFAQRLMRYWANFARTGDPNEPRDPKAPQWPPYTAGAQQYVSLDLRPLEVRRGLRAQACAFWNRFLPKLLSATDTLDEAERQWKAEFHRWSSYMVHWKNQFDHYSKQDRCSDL

In the first assay the target is Acetylcholinesterase (Homo sapiens) (UniProt P22303). As to the kind of experiment: Acetylcholinesterase (AChE) small molecule antagonists: colormetric cell-based qHTS assay (AID 1347395). Also: nearly all actives have a fitted effect of over 30% in size. As to conditions: SH-SY5Y cells AChE activity, colorimetric (Ellman); series mostly up to 115 µM. The method, boiled down:
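Quantitative HTS in attached SH-SY5Y cells: 30 min compound exposure, then 90 min with acetylthiocholine and DTNB at 37 C; colour from thiocholine reports AChE activity.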
For orientation: In qHTS, concentration-response curves come from the screen itself.
For the compound `CN(N=O)C(=O)N[C@@H]1[C@@H](O)[C@H](O)[C@@H](CO)O[C@@H]1O`, the Potency result is “inactive”.

Regarding `O=C1CCCCC1C1CCCCC1` (stereo not given), the Potency entry was “inactive”.

For `CCOC(=O)COc1ccc2c(C)c(CCN(CC)CC)c(=O)oc2c1Cl`, the Potency was 13.8 µM (active).

As to `C=C(C)C(N)=O`, the Potency entry is “inactive”.

In the case of `NC(=O)C1(N2CCCCC2)CCN(CCCC(=O)c2ccc(F)cc2)CC1`, the Potency entry was “inactive”.

In the case of `CCCC(=O)OCOC(=O)C1=C(C)NC(C)=C(C(=O)OC)C1c1cccc(Cl)c1Cl` (stereo not given), the Potency entry is “inactive”.

Turning to `O=C(Nc1ccccc1SSc1ccccc1NC(=O)c1ccccc1)c1ccccc1`, the Potency entry is “inactive”.

With `CCc1nc(N)nc(N)c1-c1ccc(Cl)cc1`, the Potency entry is “inactive”.

Regarding `CCN(Cc1ccccc1)c1ccccc1`, the Potency result was “inactive”.

On to `CCOC(=O)C1=C[C@]2(CC)CCCN3CCc4c(n1c1ccccc41)[C@@H]32`, for which the Potency result is “inactive”.

Take `COC(=O)[C@H]1[C@H]2C[C@@H]3c4[nH]c5cc(OC)ccc5c4CCN3C[C@H]2C[C@@H](OC(=O)/C=C/c2ccc(O)c(OC)c2)[C@@H]1OC`: the Potency entry is “inactive”.

As for `CC(C)OC(=O)CCC(=O)OC(C)C`, the Potency entry was “inactive”.

Regarding `CCC(=O)CC(C)CC` (stereo not given), the activity, negative = inhibition is -0.199% [at 0.435 µM].

In the case of `CN(C)C(=O)Nc1ccc(Cl)c(Cl)c1`, the Potency entry was “inactive”.

Turning to `COc1ccc(NC(=O)CC(C)=O)cc1`, the Potency entry was “inactive”.

Consider `CC(C)(C)C(=O)CC(=O)C(C)(C)C`, for which the Potency entry is “inactive”.

On to `N[C@@H](Cc1cc(I)c(Oc2cc(I)c(O)c(I)c2)c(I)c1)C(=O)O`, for which the Potency entry was “inactive”.

Consider `OC/C(Br)=C(\Br)CO`, for which the Potency result is “inactive”.

In the case of `CCCCN(CCCC)C(=S)SSC(=S)N(CCCC)CCCC`, the Potency result was “inactive”.

Regarding `FC(F)(F)c1ccccc1-n1ccnc1`, the Potency entry is “inactive”.

On to `CC1=C(C)C(=O)C(C(CCCCCC(=O)O)c2ccccc2)=C(C)C1=O` (stereo not given), for which the Potency result was “inactive”.

For the compound `CCCCC(CC)COC(=O)CCCCCCCC(=O)OCC(CC)CCCC` (stereo not given), the Potency result was “inactive”.

For `COC(=O)c1ccc(C(=O)OC)c(C(=O)OC)c1`, the Potency result was “inactive”.

Consider `O=C(O)CCCCC(=O)O`, for which the Potency result was “inactive”.

On to `CCN(CCC#N)c1ccccc1`, for which the Potency entry is “inactive”.

Consider `CCCC(=O)CC`, for which the Potency entry is “inactive”.

`CCCCCCCCCC(=O)O`: the Potency result was “inactive”.

Take `c1ccc2ncccc2c1`: the Potency result is “inactive”.

With `CN(C)[C@@H]1C(=O)C(C(N)=O)=C(O)[C@@]2(O)C(=O)C3=C(O)c4c(O)cccc4C[C@H]3C[C@@H]12`, the Potency result is “inactive”.

Regarding `O=C(CC(C(=O)OC1CCCCC1)S(=O)(=O)O)OC1CCCCC1` (stereo not given), the Potency entry was “inactive”.

For the compound `OCc1c2ccccc2cc2ccccc12`, the Potency entry was “inactive”.

`COc1ccccc1O`: the Potency result was “inactive”.

Turning to `COc1ccc(CCN(C)CCCN2CCc3cc(OC)c(OC)cc3CC2=O)cc1OC`, the Potency entry is “inactive”.

`COc1cc([C@H]2Oc3cc([C@H]4Oc5cc(O)cc(O)c5C(=O)[C@@H]4O)ccc3O[C@@H]2CO)ccc1O`: the Potency entry was “inactive”.

`CCN(Cc1cccc(S(=O)(=O)O)c1)c1ccccc1`: the Potency entry is “inactive”.

Regarding `Oc1ccc2cc(SSc3ccc4cc(O)ccc4c3)ccc2c1`, the Potency result is “inactive”.

Regarding `O=C=NCC1CCCC(CN=C=O)C1` (stereo not given), the Potency entry was “inactive”.

As to `CCC(C(=O)O)c1ccc(N2Cc3ccccc3C2=O)cc1` (stereo not given), the Potency entry is “inactive”.

As to `CCCCOC(=O)CCC(C)=O`, the Potency entry was “inactive”.

For `Cc1ccc(S(=O)(=O)NC(=O)NN2CC3CCCC3C2)cc1` (stereo not given), the Potency result was “inactive”.

A further assay shares this target. Nature of the assay: Acetylcholinesterase (AChE) small molecule antagonists: enzyme-based qHTS assay (AID 1347397). Also: nearly all actives have a fitted effect of over 55% in size. The settings on record: Potency: AChE enzyme activity inhibition; outcome: AChE enzyme activity inhibition; series mostly up to 115 µM. The method, boiled down:
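Human recombinant acetylcholinesterase; substrate acetylthiocholine; thiocholine quantified with DTNB (colorimetric). Compound preincubation 30 min RT; reaction 10 min RT.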
For the compound `CN(N=O)C(=O)N[C@@H]1[C@@H](O)[C@H](O)[C@@H](CO)O[C@@H]1O`, the Potency result was “inactive”.

With `O=C1CCCCC1C1CCCCC1` (stereo not given), the Potency result is “inactive”.

For the compound `CCOC(=O)COc1ccc2c(C)c(CCN(CC)CC)c(=O)oc2c1Cl`, the Potency is 15.5 µM (active).

Regarding `C=C(C)C(N)=O`, the Potency result was “inactive”.

On to `NC(=O)C1(N2CCCCC2)CCN(CCCC(=O)c2ccc(F)cc2)CC1`, for which the Potency result is “inactive”.

For `CCCC(=O)OCOC(=O)C1=C(C)NC(C)=C(C(=O)OC)C1c1cccc(Cl)c1Cl` (stereo not given), the Potency entry is “inactive”.

For `O=C(Nc1ccccc1SSc1ccccc1NC(=O)c1ccccc1)c1ccccc1`, the Potency entry was “inactive”.

Take `CCc1nc(N)nc(N)c1-c1ccc(Cl)cc1`: the Potency entry was “inactive”.

Consider `CCN(Cc1ccccc1)c1ccccc1`, for which the Potency result was “inactive”.

Consider `CCOC(=O)C1=C[C@]2(CC)CCCN3CCc4c(n1c1ccccc41)[C@@H]32`, for which the Potency result is “inactive”.

On to `COC(=O)[C@H]1[C@H]2C[C@@H]3c4[nH]c5cc(OC)ccc5c4CCN3C[C@H]2C[C@@H](OC(=O)/C=C/c2ccc(O)c(OC)c2)[C@@H]1OC`, for which the Potency entry was “inactive”.

On to `CC(C)OC(=O)CCC(=O)OC(C)C`, for which the Potency result was “inactive”.

Take `CCC(=O)CC(C)CC` (stereo not given): the activity change, negative = inhibition was 1.36% [at 0.435 µM].

Turning to `CN(C)C(=O)Nc1ccc(Cl)c(Cl)c1`, the Potency entry was “inactive”.

Take `COc1ccc(NC(=O)CC(C)=O)cc1`: the Potency result was “inactive”.

With `CC(C)(C)C(=O)CC(=O)C(C)(C)C`, the Potency result is “inactive”.

For `N[C@@H](Cc1cc(I)c(Oc2cc(I)c(O)c(I)c2)c(I)c1)C(=O)O`, the Potency entry is “inactive”.

`OC/C(Br)=C(\Br)CO`: the Potency entry is “inactive”.

In the case of `CCCCN(CCCC)C(=S)SSC(=S)N(CCCC)CCCC`, the Potency entry was “inactive”.

For `FC(F)(F)c1ccccc1-n1ccnc1`, the Potency entry was “inactive”.

For `CC1=C(C)C(=O)C(C(CCCCCC(=O)O)c2ccccc2)=C(C)C1=O` (stereo not given), the Potency entry was “inactive”.

As for `CCCCC(CC)COC(=O)CCCCCCCC(=O)OCC(CC)CCCC` (stereo not given), the Potency result is “inactive”.

With `COC(=O)c1ccc(C(=O)OC)c(C(=O)OC)c1`, the Potency result is “inactive”.

For `O=C(O)CCCCC(=O)O`, the Potency entry was “inactive”.

For the compound `CCN(CCC#N)c1ccccc1`, the Potency result was “inactive”.

`CCCC(=O)CC`: the Potency entry is “inactive”.

On to `CCCCCCCCCC(=O)O`, for which the Potency result was “inactive”.

For `c1ccc2ncccc2c1`, the Potency entry was “inactive”.

For the compound `CN(C)[C@@H]1C(=O)C(C(N)=O)=C(O)[C@@]2(O)C(=O)C3=C(O)c4c(O)cccc4C[C@H]3C[C@@H]12`, the Potency result was “inactive”.

Turning to `O=C(CC(C(=O)OC1CCCCC1)S(=O)(=O)O)OC1CCCCC1` (stereo not given), the Potency result is “inactive”.

For the compound `OCc1c2ccccc2cc2ccccc12`, the Potency result is “inactive”.

`COc1ccccc1O`: the Potency entry is “inactive”.

Take `COc1ccc(CCN(C)CCCN2CCc3cc(OC)c(OC)cc3CC2=O)cc1OC`: the Potency result was “inactive”.

Turning to `COc1cc([C@H]2Oc3cc([C@H]4Oc5cc(O)cc(O)c5C(=O)[C@@H]4O)ccc3O[C@@H]2CO)ccc1O`, the Potency entry was “inactive”.

As to `CCN(Cc1cccc(S(=O)(=O)O)c1)c1ccccc1`, the Potency result was “inactive”.

With `Oc1ccc2cc(SSc3ccc4cc(O)ccc4c3)ccc2c1`, the Potency result was “inactive”.

As to `O=C=NCC1CCCC(CN=C=O)C1` (stereo not given), the Potency result is “inactive”.

With `CCC(C(=O)O)c1ccc(N2Cc3ccccc3C2=O)cc1` (stereo not given), the Potency result was “inactive”.

`CCCCOC(=O)CCC(C)=O`: the Potency result is “inactive”.

As to `Cc1ccc(S(=O)(=O)NC(=O)NN2CC3CCCC3C2)cc1` (stereo not given), the Potency entry was “inactive”.
